Experimental data: the supplement of paper PMC7411054
Counter-ions that a name gives are not always drawn.

Assays:
Assay in all cases: lowest phenotypically active concentration; higher = less potent
Conditions in all cases: treatment time: 24 h
A549-TP53BP1-CLTA = test system: A549-TP53BP1-CLTA
Method in brief: (§1)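 The reporter lines, fifteen in total and built by gene editing in A549, HepG2 and WPMY1 cells, used BFP for segmentation alongside GFP and RFP/FusionRed markers. Each was treated at 0.3, 1, 3 or 9 µM for 24 h in four wells and then imaged live, with live-cell features normalised to solvent control wells. Deviation meant ≥3 of 4 wells beyond the 95th percentile of control Euclidean distances; reproducibility meant a median replicate Pearson correlation above the 95th percentile of non-replicates. Only conditions meeting both were scored as phenotypically active.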

HepG2-CANX-COX4 = test system: HepG2-CANX-COX4
Method in brief: as §1

HepG2-GM130-SQSTM1 = test system: HepG2-GM130-SQSTM1
Method in brief: as §1

HepG2-TP53BP1-CLTA = test system: HepG2-TP53BP1-CLTA
Method in brief: as §1

HepG2-TUBA1B-RELA = test system: HepG2-TUBA1B-RELA
Method in brief: as §1

WPMY1-ACTB-RAB5A = test system: WPMY1-ACTB-RAB5A
Method in brief: as §1

WPMY1-CANX-COX4 = test system: WPMY1-CANX-COX4
Method in brief: as §1

WPMY1-GM130-SQSTM1 = test system: WPMY1-GM130-SQSTM1
Method in brief: as §1

WPMY1-TP53BP1-CLTA = test system: WPMY1-TP53BP1-CLTA
Method in brief: as §1

WPMY1-TUBA1B-RELA = test system: WPMY1-TUBA1B-RELA
Method in brief: as §1

SMILES	lowest phenotypically active concentration (A549-TP53BP1-CLTA)	lowest phenotypically active concentration (HepG2-CANX-COX4)	lowest phenotypically active concentration (HepG2-GM130-SQSTM1)	lowest phenotypically active concentration (HepG2-TP53BP1-CLTA)	lowest phenotypically active concentration (HepG2-TUBA1B-RELA)	lowest phenotypically active concentration (WPMY1-ACTB-RAB5A)	lowest phenotypically active concentration (WPMY1-CANX-COX4)	lowest phenotypically active concentration (WPMY1-GM130-SQSTM1)	lowest phenotypically active concentration (WPMY1-TP53BP1-CLTA)	lowest phenotypically active concentration (WPMY1-TUBA1B-RELA)
CC1=C(C(=O)Nc2cc3cn[nH]c3cc2F)C(c2ccc(C(F)(F)F)cc2)CC(=O)N1 (stereo not given)	≤ 0.3 µM	≤ 0.3 µM	≤ 0.3 µM	≤ 0.3 µM	≤ 0.3 µM	≤ 0.3 µM	≤ 0.3 µM	≤ 0.3 µM	3 µM	≤ 0.3 µM
CC(=O)NCC(=O)N1[C@@H]2CC[C@H]1c1ccc(Nc3ncc(C(F)(F)F)c(NC4CCC4)n3)cc12	≤ 0.3 µM	≤ 0.3 µM	≤ 0.3 µM	≤ 0.3 µM	≤ 0.3 µM	≤ 0.3 µM	≤ 0.3 µM	≤ 0.3 µM	≤ 0.3 µM	≤ 0.3 µM
Fc1ccccc1CNCc1ccc(-c2ccnc3[nH]ccc23)cc1 [OXA 06 dihydrochloride]	1 µM	1 µM	≤ 0.3 µM	1 µM	1 µM	1 µM	≤ 0.3 µM	1 µM	9 µM	1 µM
COc1cc(C(=O)NC2CCN(C)CC2)c(F)cc1Nc1ncc2c(n1)N(C1CCCC1)CC(F)(F)C(=O)N2C [TAK 960 hydrochloride]	≤ 0.3 µM	≤ 0.3 µM	≤ 0.3 µM	≤ 0.3 µM	≤ 0.3 µM	≤ 0.3 µM	1 µM	≤ 0.3 µM	≤ 0.3 µM	≤ 0.3 µM
Nc1ncn([C@@H]2O[C@H](CO)[C@@H](O)[C@H]2O)c(=O)n1 [5-Azacytidine]	1 µM	≤ 0.3 µM	≤ 0.3 µM	≤ 0.3 µM	1 µM	3 µM	3 µM	1 µM	3 µM	3 µM
CC1(C)CC(=O)C2=C(C1)NC(=S)NC2c1cccc(O)c1 (stereo not given) [Dimethylenastron]	3 µM	1 µM	1 µM	1 µM	1 µM	1 µM	3 µM	1 µM	1 µM	1 µM
O=C(CCCCCN1C(=O)c2cccc3cccc(c23)C1=O)NO [Scriptaid]	1 µM	1 µM	≤ 0.3 µM	≤ 0.3 µM	≤ 0.3 µM	1 µM	1 µM	1 µM	1 µM	1 µM
COc1ccc2cc1Oc1ccc(cc1)C[C@H]1c3cc(c(OC)cc3CCN1C)Oc1c(OC)c(OC)cc3c1[C@H](C2)N(C)CC3 [Tetrandrine]	1 µM	3 µM	≤ 0.3 µM	1 µM	≤ 0.3 µM	1 µM	1 µM	≤ 0.3 µM	3 µM	1 µM
CC[C@@H]1C(=O)N(C)c2cnc(Nc3ccc(C(=O)NC4CCN(C)CC4)cc3OC)nc2N1C1CCCC1	≤ 0.3 µM	1 µM	≤ 0.3 µM	≤ 0.3 µM	≤ 0.3 µM	≤ 0.3 µM	≤ 0.3 µM	≤ 0.3 µM	≤ 0.3 µM	≤ 0.3 µM
Nc1cccc(-c2cc3c(Oc4cccc(O)c4)ncnc3[nH]2)c1	1 µM	9 µM	3 µM	3 µM	3 µM	3 µM	9 µM	9 µM	3 µM	9 µM
COc1cc(N2CCN(C)CC2)ccc1Nc1nccc(-c2cn(C)c3cnccc23)n1	1 µM	1 µM	1 µM	1 µM	1 µM	1 µM	≤ 0.3 µM	1 µM	1 µM	1 µM
NC1(C(=O)N[C@@H](CCO)c2ccc(Cl)cc2)CCN(c2ncnc3[nH]ccc23)CC1	1 µM	3 µM	1 µM	1 µM	1 µM	1 µM	1 µM	1 µM	1 µM	1 µM
C[C@@H](Oc1cc(-n2cnc3ccc(CN4CCN(C)CC4)cc32)sc1C(N)=O)c1ccccc1C(F)(F)F	≤ 0.3 µM	≤ 0.3 µM	≤ 0.3 µM	≤ 0.3 µM	≤ 0.3 µM	≤ 0.3 µM	3 µM	≤ 0.3 µM	≤ 0.3 µM	≤ 0.3 µM
COc1cc(N2CCC(N3CCN(C)CC3)CC2)ccc1Nc1ncnc(Nc2ccccc2S(=O)(=O)C(C)C)n1	9 µM	3 µM	9 µM	9 µM	9 µM	9 µM	3 µM	9 µM	9 µM	9 µM
CC(C)(C)c1cnc(CSc2cnc(NC(=O)C3CCNCC3)s2)o1	≤ 0.3 µM	≤ 0.3 µM	≤ 0.3 µM	≤ 0.3 µM	≤ 0.3 µM	≤ 0.3 µM	≤ 0.3 µM	≤ 0.3 µM	≤ 0.3 µM	≤ 0.3 µM
Oc1cccc(-c2nc(N3CCOCC3)c3oc4ncccc4c3n2)c1 [PI 103 hydrochloride]	≤ 0.3 µM	≤ 0.3 µM	≤ 0.3 µM	≤ 0.3 µM	≤ 0.3 µM	≤ 0.3 µM	≤ 0.3 µM	≤ 0.3 µM	≤ 0.3 µM	≤ 0.3 µM
Cc1cc(Nc2cc(C)c(C#N)c(NC(C)CCCC(C)(C)O)n2)n[nH]1 (stereo not given) [TC-A 2317 hydrochloride]	1 µM	1 µM	≤ 0.3 µM	≤ 0.3 µM	≤ 0.3 µM	1 µM	1 µM	1 µM	≤ 0.3 µM	1 µM
